In experiment [1] the target is Serine/threonine-protein kinase MARK2 (Homo sapiens) (UniProt Q7KZI7). The settings on record: at 1 µM.
The target in experiment [2] is PAS domain-containing serine/threonine-protein kinase (Homo sapiens) (UniProt Q96RG2). Particulars: at 0.1 µM.
Experiment [3] has the same target. The settings on record: at 1 µM.
Experiment [4] addresses Phosphorylase b kinase gamma catalytic chain, skeletal muscle/heart isoform (Homo sapiens) (UniProt Q16816). Particulars: at 0.1 µM.
The target is the same in experiment [5]. Particulars: at 1 µM.
Experiment [6] has as its target T1, Phosphorylase b kinase gamma catalytic chain, liver/testis isoform (Homo sapiens) (UniProt P15735).
T1 sequence (whole entry): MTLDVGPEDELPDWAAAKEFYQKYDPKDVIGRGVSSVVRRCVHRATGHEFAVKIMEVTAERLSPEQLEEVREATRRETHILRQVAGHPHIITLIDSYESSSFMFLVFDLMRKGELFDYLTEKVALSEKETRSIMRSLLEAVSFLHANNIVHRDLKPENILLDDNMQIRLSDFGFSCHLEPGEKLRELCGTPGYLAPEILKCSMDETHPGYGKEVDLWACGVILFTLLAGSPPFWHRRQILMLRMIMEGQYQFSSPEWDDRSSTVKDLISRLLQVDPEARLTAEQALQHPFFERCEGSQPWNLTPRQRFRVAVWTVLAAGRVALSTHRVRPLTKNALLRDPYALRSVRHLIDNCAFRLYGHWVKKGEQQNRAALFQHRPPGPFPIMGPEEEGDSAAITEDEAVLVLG
The settings on record: at 0.1 µM.

Experiment [7] deals with T1, Phosphorylase b kinase gamma catalytic chain, liver/testis isoform (Homo sapiens). The settings on record: at 1 µM.
Experiment [8] concerns the target Serine/threonine-protein kinase pim-1 (Homo sapiens) (UniProt P11309). Particulars: at 0.1 µM.
Experiment [9] has the same target. Particulars: at 1 µM.
In experiment [10] the target is Serine/threonine-protein kinase pim-2 (Homo sapiens) (UniProt Q9P1W9). The settings on record: at 0.1 µM.
For experiment [11] the target is unchanged. Particulars: at 1 µM.
The target in experiment [12] is Serine/threonine-protein kinase pim-3 (Homo sapiens) (UniProt Q86V86). Particulars: at 0.1 µM.
For experiment [13] the target is unchanged. Particulars: at 1 µM.
The target in experiment [14] is T2, MAP kinase-activated protein kinase 5 (Homo sapiens) (UniProt Q8IW41).
T2 sequence (whole entry): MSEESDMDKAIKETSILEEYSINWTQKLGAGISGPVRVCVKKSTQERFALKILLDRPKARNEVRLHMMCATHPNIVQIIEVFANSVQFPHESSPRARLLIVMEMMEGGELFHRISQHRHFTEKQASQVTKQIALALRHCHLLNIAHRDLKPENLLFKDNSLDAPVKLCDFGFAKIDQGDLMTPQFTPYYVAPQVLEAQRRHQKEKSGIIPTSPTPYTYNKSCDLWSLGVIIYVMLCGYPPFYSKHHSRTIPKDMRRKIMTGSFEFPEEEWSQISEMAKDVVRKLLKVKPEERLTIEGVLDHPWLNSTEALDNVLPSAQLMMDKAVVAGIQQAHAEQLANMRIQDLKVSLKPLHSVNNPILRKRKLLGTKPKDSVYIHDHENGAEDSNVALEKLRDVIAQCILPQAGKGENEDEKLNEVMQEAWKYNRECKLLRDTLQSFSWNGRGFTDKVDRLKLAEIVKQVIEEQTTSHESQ
Particulars: at 0.1 µM.

The target in experiment [15] is T2, MAP kinase-activated protein kinase 5 (Homo sapiens). Particulars: at 1 µM.
Experiment [16] addresses Serine/threonine-protein kinase SIK1 (Homo sapiens) (UniProt P57059). Particulars: at 0.1 µM.
For experiment [17] the target is unchanged. Particulars: at 1 µM.
Experiment [18] concerns the target Serine/threonine-protein kinase SIK2 (Homo sapiens) (UniProt Q9H0K1). Particulars: at 0.1 µM.
Experiment [19] has the same target. The settings on record: at 1 µM.
Experiment [20] has as its target T3, Serine/threonine-protein kinase TBK1 (Homo sapiens) (UniProt Q9UHD2).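 Note: values are the mean TBK1 inhibition, taken from the GSK PKIS screening data.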
T3 sequence (whole entry): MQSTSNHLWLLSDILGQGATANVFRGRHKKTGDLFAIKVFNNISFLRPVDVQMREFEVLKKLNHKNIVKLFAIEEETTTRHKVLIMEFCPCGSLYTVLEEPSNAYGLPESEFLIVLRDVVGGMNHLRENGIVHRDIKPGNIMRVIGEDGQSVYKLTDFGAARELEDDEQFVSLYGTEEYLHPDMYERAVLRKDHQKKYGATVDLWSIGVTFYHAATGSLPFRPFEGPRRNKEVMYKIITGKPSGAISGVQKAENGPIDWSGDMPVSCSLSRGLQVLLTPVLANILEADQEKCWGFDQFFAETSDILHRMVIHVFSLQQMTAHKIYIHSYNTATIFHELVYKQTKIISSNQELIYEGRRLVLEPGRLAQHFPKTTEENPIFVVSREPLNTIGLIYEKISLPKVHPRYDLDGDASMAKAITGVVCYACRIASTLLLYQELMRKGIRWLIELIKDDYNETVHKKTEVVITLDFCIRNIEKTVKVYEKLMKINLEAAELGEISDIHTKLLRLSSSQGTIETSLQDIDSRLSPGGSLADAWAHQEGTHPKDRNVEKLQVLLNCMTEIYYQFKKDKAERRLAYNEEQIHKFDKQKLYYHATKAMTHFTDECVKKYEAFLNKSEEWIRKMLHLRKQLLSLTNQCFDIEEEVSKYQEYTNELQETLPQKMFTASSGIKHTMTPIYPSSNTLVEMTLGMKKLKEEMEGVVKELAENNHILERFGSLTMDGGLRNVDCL
The settings on record: at 0.1 µM.

The inhibition is the change of the read-out against control, counted positive when it falls.

Chain of Serine/threonine-protein kinase pim-1 (Homo sapiens) (P11309 whole entry, looked up): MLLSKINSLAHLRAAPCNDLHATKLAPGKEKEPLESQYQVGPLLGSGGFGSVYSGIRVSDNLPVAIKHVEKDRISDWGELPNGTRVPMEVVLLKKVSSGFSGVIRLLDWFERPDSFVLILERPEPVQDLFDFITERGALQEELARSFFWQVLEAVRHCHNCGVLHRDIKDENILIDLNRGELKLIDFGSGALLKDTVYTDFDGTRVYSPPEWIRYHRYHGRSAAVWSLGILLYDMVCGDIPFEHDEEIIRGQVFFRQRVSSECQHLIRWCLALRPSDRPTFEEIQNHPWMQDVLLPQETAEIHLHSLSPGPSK
Chain of Phosphorylase b kinase gamma catalytic chain, skeletal muscle/heart isoform (Homo sapiens) (Q16816 whole entry, looked up, canonical isoform): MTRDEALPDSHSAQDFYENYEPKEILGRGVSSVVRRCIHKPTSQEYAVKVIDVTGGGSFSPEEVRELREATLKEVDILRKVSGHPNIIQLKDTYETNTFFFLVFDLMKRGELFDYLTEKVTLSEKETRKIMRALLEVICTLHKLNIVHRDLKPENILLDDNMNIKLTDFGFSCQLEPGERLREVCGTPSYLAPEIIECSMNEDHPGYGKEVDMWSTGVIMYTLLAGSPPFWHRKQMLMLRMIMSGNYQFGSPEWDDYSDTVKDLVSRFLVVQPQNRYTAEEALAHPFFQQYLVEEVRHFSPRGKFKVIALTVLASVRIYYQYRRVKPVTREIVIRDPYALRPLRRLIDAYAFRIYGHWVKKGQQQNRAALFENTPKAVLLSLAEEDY
Chain of Serine/threonine-protein kinase SIK1 (Homo sapiens) (P57059 whole entry): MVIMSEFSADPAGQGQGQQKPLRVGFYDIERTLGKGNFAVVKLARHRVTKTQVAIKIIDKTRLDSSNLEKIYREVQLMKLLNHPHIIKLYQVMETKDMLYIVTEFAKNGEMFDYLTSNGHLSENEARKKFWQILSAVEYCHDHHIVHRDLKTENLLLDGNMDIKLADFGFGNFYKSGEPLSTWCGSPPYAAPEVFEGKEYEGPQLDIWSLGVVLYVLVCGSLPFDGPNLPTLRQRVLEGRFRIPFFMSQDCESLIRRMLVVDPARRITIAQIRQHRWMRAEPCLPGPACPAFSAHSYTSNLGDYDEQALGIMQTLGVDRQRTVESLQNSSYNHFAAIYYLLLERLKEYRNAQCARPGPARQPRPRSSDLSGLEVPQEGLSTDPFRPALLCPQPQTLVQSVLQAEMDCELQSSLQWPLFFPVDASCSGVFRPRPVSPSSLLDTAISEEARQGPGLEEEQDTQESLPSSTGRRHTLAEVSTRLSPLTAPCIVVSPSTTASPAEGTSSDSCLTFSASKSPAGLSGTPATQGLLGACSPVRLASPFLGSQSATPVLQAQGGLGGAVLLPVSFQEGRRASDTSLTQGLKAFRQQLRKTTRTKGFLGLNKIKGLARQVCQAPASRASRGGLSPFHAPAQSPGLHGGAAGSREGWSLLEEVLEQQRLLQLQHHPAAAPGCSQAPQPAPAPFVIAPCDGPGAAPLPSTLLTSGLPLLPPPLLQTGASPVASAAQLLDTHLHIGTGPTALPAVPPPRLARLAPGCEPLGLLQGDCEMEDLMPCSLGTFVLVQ
Chain of PAS domain-containing serine/threonine-protein kinase (Homo sapiens) (Q96RG2 whole entry, the tested form may be a part): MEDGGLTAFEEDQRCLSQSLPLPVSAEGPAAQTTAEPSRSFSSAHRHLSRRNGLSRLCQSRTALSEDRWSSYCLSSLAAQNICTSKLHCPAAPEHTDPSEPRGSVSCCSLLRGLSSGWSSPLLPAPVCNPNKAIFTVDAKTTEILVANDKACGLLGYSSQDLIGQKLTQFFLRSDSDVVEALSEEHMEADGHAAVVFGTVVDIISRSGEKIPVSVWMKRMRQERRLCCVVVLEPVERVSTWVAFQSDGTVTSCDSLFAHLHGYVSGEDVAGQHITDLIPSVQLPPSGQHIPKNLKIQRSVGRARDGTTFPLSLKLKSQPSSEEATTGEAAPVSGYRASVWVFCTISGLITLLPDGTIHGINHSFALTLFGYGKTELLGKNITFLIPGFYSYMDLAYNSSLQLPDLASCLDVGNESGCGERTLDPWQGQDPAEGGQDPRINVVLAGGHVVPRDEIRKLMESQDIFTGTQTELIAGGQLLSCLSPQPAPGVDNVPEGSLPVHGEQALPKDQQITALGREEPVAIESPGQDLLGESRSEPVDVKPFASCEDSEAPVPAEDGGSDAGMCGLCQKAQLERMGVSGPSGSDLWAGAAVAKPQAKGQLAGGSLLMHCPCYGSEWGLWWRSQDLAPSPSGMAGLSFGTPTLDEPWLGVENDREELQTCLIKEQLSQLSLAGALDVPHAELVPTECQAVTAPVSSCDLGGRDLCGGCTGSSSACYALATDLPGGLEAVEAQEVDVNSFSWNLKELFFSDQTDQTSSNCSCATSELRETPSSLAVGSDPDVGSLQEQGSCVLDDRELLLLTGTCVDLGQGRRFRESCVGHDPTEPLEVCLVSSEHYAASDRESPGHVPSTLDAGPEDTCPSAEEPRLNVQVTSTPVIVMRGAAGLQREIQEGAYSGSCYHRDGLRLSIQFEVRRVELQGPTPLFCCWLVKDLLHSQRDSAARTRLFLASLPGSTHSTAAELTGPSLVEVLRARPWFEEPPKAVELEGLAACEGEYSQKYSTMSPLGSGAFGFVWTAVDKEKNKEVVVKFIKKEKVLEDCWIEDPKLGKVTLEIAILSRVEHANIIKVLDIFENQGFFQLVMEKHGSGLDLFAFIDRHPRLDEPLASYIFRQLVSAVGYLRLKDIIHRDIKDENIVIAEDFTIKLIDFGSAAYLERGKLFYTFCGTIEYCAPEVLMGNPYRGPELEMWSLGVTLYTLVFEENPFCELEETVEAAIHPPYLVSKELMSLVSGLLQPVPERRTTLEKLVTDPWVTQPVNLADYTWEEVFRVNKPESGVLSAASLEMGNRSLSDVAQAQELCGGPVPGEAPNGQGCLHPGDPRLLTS
Chain of Serine/threonine-protein kinase MARK2 (Homo sapiens) (Q7KZI7 whole entry, the tested form may be a part): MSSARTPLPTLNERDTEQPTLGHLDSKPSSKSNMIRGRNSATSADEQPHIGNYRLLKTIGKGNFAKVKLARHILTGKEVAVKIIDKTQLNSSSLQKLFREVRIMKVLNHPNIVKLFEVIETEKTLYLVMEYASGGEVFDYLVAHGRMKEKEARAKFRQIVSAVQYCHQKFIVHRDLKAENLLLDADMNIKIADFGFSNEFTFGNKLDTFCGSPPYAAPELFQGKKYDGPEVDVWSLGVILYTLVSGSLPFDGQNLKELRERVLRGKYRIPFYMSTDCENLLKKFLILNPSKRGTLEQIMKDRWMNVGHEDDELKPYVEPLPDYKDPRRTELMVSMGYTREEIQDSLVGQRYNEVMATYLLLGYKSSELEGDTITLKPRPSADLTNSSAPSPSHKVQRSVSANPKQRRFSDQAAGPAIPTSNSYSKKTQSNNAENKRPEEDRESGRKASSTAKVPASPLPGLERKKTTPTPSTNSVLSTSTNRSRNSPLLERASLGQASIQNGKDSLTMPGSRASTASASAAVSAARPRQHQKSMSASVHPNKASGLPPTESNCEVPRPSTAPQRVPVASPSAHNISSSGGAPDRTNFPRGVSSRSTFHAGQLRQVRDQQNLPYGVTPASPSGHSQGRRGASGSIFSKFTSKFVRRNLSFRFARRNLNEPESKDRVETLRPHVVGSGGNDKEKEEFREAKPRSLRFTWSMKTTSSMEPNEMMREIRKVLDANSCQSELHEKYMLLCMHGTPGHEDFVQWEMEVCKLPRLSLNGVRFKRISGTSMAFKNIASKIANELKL
Chain of Serine/threonine-protein kinase pim-2 (Homo sapiens) (Q9P1W9 whole entry, looked up): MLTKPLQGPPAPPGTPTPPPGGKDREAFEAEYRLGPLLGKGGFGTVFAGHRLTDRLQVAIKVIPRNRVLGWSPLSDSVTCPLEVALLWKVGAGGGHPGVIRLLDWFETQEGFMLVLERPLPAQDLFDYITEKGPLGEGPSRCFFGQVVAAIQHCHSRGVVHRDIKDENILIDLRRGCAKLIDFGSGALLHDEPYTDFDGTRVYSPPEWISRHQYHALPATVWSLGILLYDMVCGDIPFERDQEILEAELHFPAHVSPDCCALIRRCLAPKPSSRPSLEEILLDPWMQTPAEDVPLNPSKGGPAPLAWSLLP

In the case of `CC(C)c1ccc2c(c1)NC(=O)/C2=N/Nc1ccc(S(N)(=O)=O)cc1`, the inhibition in [1] was -0.8%; in experiment [2] it was 1.25%; in [3], 0.24%; in experiment [4], -0.83%; in [5], 1.14%; in [6], 0.03%. Also, the inhibition is 0.32% in experiment [7]; 0.27% in experiment [8]; -0.22% in experiment [9]; -0.21% in [10]; 1.32% in [11]; 2.03% in experiment [12]. The inhibition is 3.02% in [13]; 0.46% in experiment [14]; 0.35% in experiment [15]; 1.04% in experiment [16]; 7.02% in experiment [17]; 2.29% in experiment [18]. For the same compound, the values for the inhibition in experiment [19] and in experiment [20] were 2.16% and -1%, respectively.
On to `NS(=O)(=O)c1ccc(N/N=C2\C(=O)Nc3ccc(Cl)cc32)cc1`, for which the inhibition in [1] turned out to be 6.16%; in experiment [2], 0.76%; in [3], 1.52%; in experiment [4], 0.25%; in experiment [5], 14.3%; in [6], 5.9%. Moreover, the inhibition in [7] was 8.4%; in experiment [8] it was 1.22%; in [9], 2.42%; in experiment [10], -0.27%; in [11], 2.1%; in experiment [12] it was 0.5%. For the same compound, the inhibition in experiment [13] worked out at 4.86%; in [14], 1.31%; in experiment [15] it was 3.24%; in [16], 3.88%; in experiment [17] it was 10.9%; in experiment [18], 3.51%. Also, the inhibition in [19] stood at 10.6%; in experiment [20], 2.27%.
Regarding `O=C1Nc2ccc(-c3cccnc3)cc2C1=Cc1cc(Br)c(O)c(Br)c1`, the inhibition came to 5.11% in experiment [1]; 0.91% in experiment [2]; 1.32% in [3]; 3.37% in experiment [4]; 9.21% in experiment [5]; 4.01% in [6]. For the same compound, the inhibition in [7] was -0.09%; in experiment [8], 6.4%; in [9], 37.6%; in experiment [10], 8.09%; in experiment [11] it was 46.5%; in experiment [12] it was 8.54%. For the same compound, the inhibition is 49% in [13]; 0.52% in [14]; 0.45% in [15]; 6.08% in experiment [16]; 4.86% in [17]; -1.13% in [18]. Further, the values for the inhibition in experiment [19] and in experiment [20] were -0.16% and 3.66%, respectively.
For `CN(C)C(=O)O[C@@H]1CN[C@@H](C#Cc2cc3ncnc(Nc4ccc(OCc5cccc(F)c5)c(Cl)c4)c3s2)C1`, the inhibition is 1.06% in experiment [1]; -0.1% in experiment [2]; -0.12% in [3]; 0.51% in experiment [4]; -3.21% in [5]; 1.07% in experiment [6]. Moreover, the inhibition in [7] is -1.09%; in [8], 1.41%; in experiment [9] it was 0.48%; in [10], 0.15%; in [11], 0.58%; in experiment [12], -0.21%. Moreover, the inhibition in [13] was -1.29%; in experiment [14], -0.43%; in experiment [15], -2.16%; in experiment [16], 0.03%; in [17], 3.96%; in [18] it was -0.41%. The inhibition worked out at 10.1% in [19] and 4.03% in experiment [20].
In the case of `Cc1ccc2c(c1)/C(=N/Nc1ccc(S(N)(=O)=O)cc1)C(=O)N2`, the inhibition in [1] was 4.44%; in [2], 0.38%; in [3], 0.32%; in [4], 1.32%; in [5], 11%; in experiment [6] it was 1.11%. For the same compound, the inhibition is 0.07% in experiment [7]; 0.77% in [8]; 0.99% in experiment [9]; 0.28% in [10]; 1.85% in experiment [11]; -0.58% in experiment [12]. Further, the inhibition was -0.92% in [13]; 0.02% in [14]; -2.03% in experiment [15]; 1.14% in experiment [16]; 1.4% in [17]; -5.87% in experiment [18]. The values for the inhibition in [19] and in experiment [20] were 10.4% and -2.1%, respectively.
Turning to `[O-][S+]1CCN(Cc2ccc(-c3ccc4ncnc(Nc5ccc(OCc6ccccc6)c(Cl)c5)c4c3)o2)CC1`, the inhibition in [1] is 2.27%; in [2] it was 0.68%; in [3], -0.53%; in experiment [4], 3.63%; in experiment [5], 3.41%; in [6] it was 2.31%. Further, the inhibition is -0.04% in experiment [7]; 0.56% in [8]; 1.25% in experiment [9]; 0.46% in experiment [10]; 0.25% in [11]; 0.7% in experiment [12]. Besides, the inhibition in experiment [13] worked out at 1.32%; in experiment [14], 0.67%; in experiment [15], 0.37%; in [16], 0.43%; in experiment [17], 7.59%; in experiment [18], 1.44%. In addition, the values for the inhibition in experiment [19] and in [20] were 5.75% and 0.91%, respectively.

For the origin of these results see ChEMBL document CHEMBL1961873, “Compounds: GSK PKIS; Assays: Nanosyn kinase panel” (2012).
